Assay results reported in PubChem BioAssay (EPA / NIEHS).
Calls of active or inactive are those of the source. The calls were made as follows: active = hit-call score of the fitted dose curve at least 0.9, where 1 is the maximum; inactive = score below 0.9.

Experiments:
[1] = ATG_NFI_CIS: Attagene CIS-FACTORIAL HepG2 Assay for human Nuclear Factor I (NFI) (AID 2282989); conditions: HepG2 cis-regulatory reporter, NFI response element transcription; actives raise or lower the signal
Summary of the method: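 Multiplexed cis-reporter system in human HepG2 cells reports native TF activity as reporter mRNA induction 24 h post-dose. Fragments labelled with 6-FAM, HpaI-digested and resolved by capillary electrophoresis; activity fitted both directions versus DMSO.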

[2] = biological target: Myc proto-oncogene protein (Homo sapiens) (UniProt P01106); assay: ATG_Myc_CIS: Attagene CIS-FACTORIAL HepG2 Assay for human Myelocytomatosis (Myc) Proto-Oncogene Transcription Factor (AID 2282990); conditions: HepG2, Attagene cis-reporter transcription factor activity; actives raise or lower the signal
Summary of the method: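 DMSO-normalised, bidirectionally fitted reporter mRNA signal. HepG2 cells transfected with cis reporter constructs, treated 24 h; transcripts detected by RT-PCR, 6-FAM primer extension and CE.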

[3] = ATG_NF_kB_CIS: Attagene CIS-FACTORIAL HepG2 Assay for human Nuclear Factor Kappa B (NF-kB) (AID 2282991); conditions: HepG2 Attagene cis-factorial NF-kB reporter mRNA; actives raise or lower the signal
Summary of the method: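 Multiplexed cis-reporter assay in transiently transfected HepG2. 24 h treatment; RNA isolated, RT-PCR, labelled fragments resolved by CE. DMSO baseline.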

[4] = ATG_NRF2_ARE_CIS: Attagene CIS-FACTORIAL HepG2 Assay for human Nuclear Factor Erythroid 2 Related Factor 2 (NFR2) response to Antioxidant Response Elements (ARE) (AID 2282992); conditions: HepG2 Attagene ARE/NRF2 reporter, transcription factor activity; actives raise or lower the signal;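 as to AC50: reporter mRNA level measured by RT-PCR and capillary electrophoresis fluorescence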
Summary of the method: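 Endogenous transcription factor activity in human liver HepG2 cells is tracked via a cis-element-driven reporter within a multiplexed set. mRNA induction is read by RT-PCR and capillary electrophoresis after 24 h, with DMSO as baseline.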

[5] = ATG_Oct_MLP_CIS: Attagene CIS-FACTORIAL HepG2 Assay for human Octamer-Binding Transcription Factor (Oct) (AID 2282993); conditions: HepG2 Attagene cis-factorial Oct reporter, mRNA; actives raise or lower the signal
Summary of the method: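 After 24 h compound exposure, transfected HepG2 cells were lysed for total RNA; reporter-specific cDNA was PCR-amplified, fluorescently labelled and sized by capillary electrophoresis. Bidirectional curve fitting used DMSO as baseline.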

[6] = biological target: Cellular tumor antigen p53 (Homo sapiens) (UniProt P04637); assay: ATG_p53_CIS: Attagene CIS-FACTORIAL HepG2 Assay for human p53 Transcription Factor (AID 2282994); conditions: HepG2 p53 cis-element reporter, Attagene mRNA; actives raise or lower the signal
Summary of the method: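 Steps: transfect HepG2 with multiplexed cis reporter constructs; dose chemicals 24 h; extract RNA, reverse-transcribe, PCR-amplify reporter sequences; FAM-label, HpaI-digest, resolve fragments by CE. Activity fitted both directions relative to DMSO.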

Myc proto-oncogene protein (Homo sapiens), sequence (P01106 whole entry, looked up): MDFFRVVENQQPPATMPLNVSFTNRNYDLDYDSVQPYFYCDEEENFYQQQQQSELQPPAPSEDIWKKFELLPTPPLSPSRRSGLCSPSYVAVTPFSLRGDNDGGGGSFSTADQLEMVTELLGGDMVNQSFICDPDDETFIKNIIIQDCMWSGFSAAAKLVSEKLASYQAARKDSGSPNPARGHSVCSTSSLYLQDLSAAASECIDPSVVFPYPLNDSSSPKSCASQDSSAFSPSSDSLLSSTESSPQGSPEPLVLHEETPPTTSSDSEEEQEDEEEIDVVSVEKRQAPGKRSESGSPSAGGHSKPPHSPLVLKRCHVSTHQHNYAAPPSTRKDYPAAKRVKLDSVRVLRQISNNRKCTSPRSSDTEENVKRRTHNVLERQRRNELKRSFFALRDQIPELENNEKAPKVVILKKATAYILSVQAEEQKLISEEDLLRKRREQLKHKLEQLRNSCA
Cellular tumor antigen p53 (Homo sapiens), sequence (P04637 whole entry, looked up, the tested form may be a part): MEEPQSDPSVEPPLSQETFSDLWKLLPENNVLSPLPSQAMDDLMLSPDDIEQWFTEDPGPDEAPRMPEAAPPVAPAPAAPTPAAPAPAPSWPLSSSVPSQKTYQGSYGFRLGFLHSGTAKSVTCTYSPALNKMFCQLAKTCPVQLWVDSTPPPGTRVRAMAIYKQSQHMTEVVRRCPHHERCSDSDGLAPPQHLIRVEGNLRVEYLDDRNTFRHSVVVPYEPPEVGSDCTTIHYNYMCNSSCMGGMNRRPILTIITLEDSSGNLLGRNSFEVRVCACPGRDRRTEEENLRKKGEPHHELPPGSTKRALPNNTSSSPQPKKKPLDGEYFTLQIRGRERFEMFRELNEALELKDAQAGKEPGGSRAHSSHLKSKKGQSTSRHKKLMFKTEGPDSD

SMILES | outcome [1] | outcome [2] | outcome [3] | outcome [4] | outcome [5] | outcome [6] | AC50 [3] | AC50 [6] | AC50 [4] | AC50 [2]
CCOCC(=O)O | inactive | inactive | inactive | inactive | inactive | inactive |  |  |  | 
c1c[nH]cn1 | inactive | inactive | inactive | inactive | inactive | inactive |  |  |  | 
CC(=O)OC1C2(C)CCC(C2)C1(C)C (centres undefined) | inactive | inactive | inactive | inactive | inactive |  |  |  |  | 
CC(=O)OCC(=O)[C@@]12N=C(C)O[C@@H]1C[C@H]1[C@@H]3CCC4=CC(=O)C=C[C@]4(C)[C@H]3[C@@H](O)C[C@@]12C | inactive | inactive | inactive | inactive | inactive | inactive |  |  |  | 
SCCc1cnccn1 | inactive | inactive |  | inactive | inactive |  | 47.7 µM (active) | 46.4 µM (active) |  | 
C=C[Si](C)(C)O[Si](C)(C)C=C | inactive | inactive | inactive | inactive | inactive | inactive |  |  |  | 
CC(C)(C)c1n[nH]c(=O)n(N)c1=O | inactive | inactive | inactive | inactive | inactive | inactive |  |  |  | 
CNC(=S)N(C)C | inactive | inactive | inactive | inactive | inactive | inactive |  |  |  | 
CC(=O)OCc1ccco1 | inactive | inactive | inactive |  | inactive |  |  |  | 45.3 µM (active) | 
C=C(C)[C@@H]1CCC2=CCC[C@@H](C)[C@]2(C)C1 | inactive | inactive | inactive |  | inactive | inactive |  |  | 87.3 µM (active) | 
CCOC(=O)N1CCC(=C2c3ccc(Cl)cc3CCc3cccnc32)CC1 | inactive | inactive | inactive | inactive | inactive |  |  | 7.13 µM (active) |  | 
CCN(CCO)c1cccc(C)c1 | inactive | inactive | inactive | inactive | inactive | inactive |  |  |  | 
CC1(C)O[C@@H]2C[C@H]3[C@@H]4C[C@H](F)C5=CC(=O)CC[C@]5(C)[C@H]4[C@@H](O)C[C@]3(C)[C@]2(C(=O)CO)O1 | inactive | inactive | inactive | inactive | inactive | inactive |  |  |  | 
CCCCCCCCCCCCCCCC(=O)OCC | inactive | inactive | inactive | inactive | inactive |  |  |  |  | 
CCOC(=O)NNc1nncc2ccccc12 | inactive | inactive | inactive | inactive | inactive | inactive |  |  |  | 
OC1CCCC1 | inactive | inactive | inactive | inactive | inactive |  |  |  |  | 
c1ccc(CCCc2ccncc2)cc1 | inactive | inactive | inactive |  | inactive | inactive |  |  | 45.4 µM (active) | 
Cc1ccc([N+](=O)[O-])cc1S(=O)(=O)O | inactive |  | inactive | inactive | inactive | inactive |  |  |  | 165 µM (active)

SMILES | outcome [1] | outcome [2] | outcome [3] | outcome [4] | outcome [5] | outcome [6] | AC50 [3] | AC50 [6] | AC50 [4] | AC50 [2]
Cc1oncc1C(=O)Nc1ccc(C(F)(F)F)cc1 | inactive | inactive | inactive |  | inactive | inactive |  |  | 100 µM (active) | 
O=C(/C=C/C=C/c1ccc2c(c1)OCO2)N1CCCCC1 | inactive | inactive | inactive |  | inactive | inactive |  |  | 47.4 µM (active) | 
ON(Cc1ccccc1)Cc1ccccc1 | inactive | inactive | inactive | inactive | inactive | inactive |  |  |  | 
O=c1n(CCO)c(=O)n(CCO)c(=O)n1CCO | inactive | inactive | inactive | inactive | inactive | inactive |  |  |  | 
CC[C@H]1OC(=O)[C@H](C)[C@@H](O[C@H]2C[C@@](C)(OC)[C@@H](O)[C@H](C)O2)[C@H](C)[C@@H](O[C@@H]2O[C@H](C)C[C@H](N(C)C)[C@H]2O)[C@](C)(O)C[C@@H](C)C(=NOCOCCOC)[C@H](C)[C@@H](O)[C@]1(C)O | inactive | inactive | inactive | inactive | inactive |  |  |  |  | 
O=C1CCC(=O)N1Cl | inactive | inactive | inactive | inactive | inactive |  |  |  |  | 
CCCCCC(C)O (centres undefined) | inactive | inactive | inactive | inactive | inactive |  |  |  |  | 
O=S(=O)(O)c1ccc2cc(O)c(S(=O)(=O)O)cc2c1 | inactive | inactive |  |  | inactive |  | 120 µM (active) | 182 µM (active) | 46.6 µM (active) | 
O=C(O)C(c1ccc(Cl)cc1)c1ccc(Cl)cc1 | inactive | inactive | inactive | inactive | inactive |  |  |  |  | 
Cc1cc(=O)n(-c2ccccc2)n1C | inactive | inactive | inactive | inactive | inactive | inactive |  |  |  | 
Cn1c(=O)[nH]c2ncn(C)c2c1=O | inactive | inactive | inactive | inactive | inactive | inactive |  |  |  | 
O=C(OCC1CCC2OC2C1)C1CCC2OC2C1 (centres undefined) | inactive | inactive | inactive | inactive | inactive | inactive |  |  |  | 
CC(=O)C=CC1C(C)=CCC(C)C1(C)C (centres undefined) | inactive | inactive | inactive |  | inactive | inactive |  |  | 27.8 µM (active) | 
Nc1ccc(Oc2ccc(N)c(N)c2)cc1 | inactive | inactive | inactive |  | inactive |  |  |  | 30.6 µM (active) | 
O=C(c1ccccc1)C1CCC1 | inactive | inactive | inactive | inactive | inactive |  |  |  |  | 
COC(=O)C1=C(C)NC(C)=C(C(=O)OCC(C)C)C1c1ccccc1[N+](=O)[O-] (centres undefined) | inactive | inactive | inactive | inactive | inactive | inactive |  |  |  | 
COC=O | inactive | inactive | inactive | inactive | inactive |  |  |  |  | 
